Shown are actives, neighbours in structure and some others; about 1.2% of the full set was active somewhere.
CtBP-E1A blk: inhibitors of CtBP/E1A interaction. AlphaScreen GST-E1A/His-CtBP binding, 1536-well; active compounds read low. AID 651724. 0.49% of 340,000 active. activity change, % (no concentration beside the values)
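Homogeneous bead-based format: GST-tagged E1A captured on glutathione donor beads, His-tagged CtBP on nickel acceptor beads; compounds precede bead addition by 2 h at 37 °C.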
pAkt inh: blocks phosphorylation of Akt; Neuro2A IGF-stimulated pAkt S473 HTRF, 20 min; active compounds read low; activity change, % for hits at 50 µM; 0.32% of 360,000 active; in the data active = activity change below about -80%; inconclusive = mostly about -51% to -80%
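Single-point screen (50 µM final compound) in Neuro2A cells stimulated 20 min with 6 nM IGF at 37 deg C. After lysis, Ser473-phosphorylated Akt read by HTRF (ex 330 nm, em 615/665 nm) as the 665/615 ratio.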
CCT modulator: cytosolic chaperonin activity modulation; purified chaperonin ATPase assay, HTRF ADP detection, 30 min; 0.3% of 360,000 active; activity change, % (no concentration beside the values), hits read low; in the data active = activity change below about -30%
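We incubate TRiC, 40 or 20 nM final, with library compounds at 76 uM and 10 uM ATP for 30 min at 37 °C. ADP formed is detected with Transcreener HTRF reagents after 30 min at room temperature.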
Six1-Eya2 blk: inhibitors of human Six1/Eya2 interaction | Q15475+O00167 | AlphaScreen GST-Six1/His-Eya2 binding, biochemical; active compounds read low | activity change, % (test concentration not listed) | 0.56% of 360,000 active | AID 651725
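AlphaScreen luminescence read after one hour at 37 °C in darkness. Pin-transferred compounds met GST-Six1 and His-Eya2 protein (5X stock 250 nM/500 nM) plus glutathione donor and Ni-chelate acceptor beads (5X, 50 ug/mL).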
An asterisk follows results filed as active; i = inactive; ? = inconclusive; . = not tested or not shown. Rule as the data show it, unless noted: active = activity change below about -65%; inconclusive = mostly about -30% to -63%; inactive = weaker than that. % is scaled to controls: 0 for no effect and ±100 for the full control effect.

SMILES	CtBP-E1A blk	pAkt inh	CCT modulator	Six1-Eya2 blk
CCOc1ccccc1NC(=O)CN(c1ccc(OC)cc1)S(=O)(=O)c1c(C)[nH]c(=O)[nH]c1=O	-84.2*	i	-2.3	-84.0*
CCOC(=O)C(=O)Cc1nc(OCc2ccccc2)cc(OCc2ccccc2)n1	8.8	i	-39.1*	8.2
COc1ccc(CCNC(=O)Cc2cccc(C(F)(F)F)c2)cc1OC	-3.2	i	0.9	-7.5
COc1cc(C(=O)Nc2ccc(N3CCCS3(=O)=O)cc2)c([N+](=O)[O-])cc1OC	-1.0	i	-2.2	9.2
COc1ccc(N2C(=O)c3ccccc3NC2c2ccc(OC)c(CSc3ccccn3)c2)cc1 (stereo not given)	-2.9	-91.6%*	-4.4	4.0
CCOC(=O)C1=C(C)NC(C)=C(C(=O)OCC)C1C(=O)OCC(=O)NCCc1ccc(S(N)(=O)=O)cc1	-7.7	i	-3.5	3.1
CC1=C(C(=O)OCC2CCCO2)C(c2ccccc2Cl)NC(=O)N1 (stereo not given)	5.4	-98.7%*	0.7	7.8
COc1cc(-c2nnc(SCC(=O)NC3CCCC3)n2C)cc(OC)c1O	5.1	i	0.1	8.0
c1coc(CNc2nc3ccccc3s2)c1	0.0	i	1.5	0.0
COc1ccc(OCC(=O)Nc2cc(OC)cc(OC)c2)cc1	4.8	i	-46.4*	-0.6
CCSS(=O)(=O)c1cccc2cccnc12	-90.5*	i	-1.6	-91.1*
O=C(Nc1ccc2c(c1)CCC2)c1ccc(Br)o1	-2.9	-113.7%*	-1.5	4.1
O=C(COc1coc(CN2CCCc3ccccc32)cc1=O)Nc1ccccc1	2.5	i	-0.7	-8.9
O=C1NCCCC1C(=O)N/N=C/c1ccccc1O (stereo not given)	-71.5*	i	-2.2	?
CCCOCc1ccc(O)c2ncccc12	-94.0*	i	1.3	-69.8*
Nc1ccc(S(=O)(=O)NNC(=O)C(=O)NNc2ccccn2)cc1	-68.5*	i	-0.8	-92.6*
CCOC(=O)c1cc(-c2ccccc2)sc1NC(=O)C(C)(C)C	8.2	i	-30.9*	10.3
Cc1n[nH]c(=S)n(NC(=O)/C=C/C(=O)Nn2c(=S)[nH]nc(C)c2=O)c1=O	?	i	-1.4	-88.3*
COc1ccc(OCC(=O)Nc2cccc(OC)c2)cc1	-3.8	i	-3.0	4.2
CC(=O)Nc1ccc(S(=O)(=O)NNC(=O)C(=O)NNc2ccccn2)cc1	.	i	-0.1	?
CC(=O)Oc1cc2c(C(C)=O)coc2c2ccccc12	5.7	-144.4%*	-0.1	0.2
Cc1cc(/C=N/n2c(COc3ccccc3C)nc3ccccc3c2=O)c(O)c([N+](=O)[O-])c1	-73.0*	i	-1.5	-67.8*
Oc1ccc(CN2CCN(c3ccccc3)CC2)c2cccnc12	-75.4*	.	0.8	-74.0*
CCOC(=O)CC(=O)CSc1nc2ccc(OC)cc2cc1C	-4.9	i	0.6	8.5
Cc1cc(=O)[nH]c(-n2nc(C)c(Oc3ccccc3O)c2C)n1	-3.9	-110.1%*	-1.6	-4.5
SMILES	CtBP-E1A blk	pAkt inh	CCT modulator	Six1-Eya2 blk
COc1cccc(NC(=O)CN(C)C(=O)CCC(=O)c2cc(C)sc2C)c1	-77.4*	i	1.3	0.5
Oc1ccc2ccccc2c1CN1CCN(c2ccccc2)CC1	6.0	i	-0.3	-2.3
CCOc1ccc(OCCC(=O)NNC(=O)c2nn(C)c(=O)c3ccccc23)cc1	3.8	i	-3.8	-0.6
Cc1ccccc1NC(=O)CSc1nc(N)c(C#N)c(-c2cccs2)c1C#N	-6.3	-101.1%*	-0.5	-15.0
COc1ccc(/C=N/NC(=O)CSc2nnc(CCCc3ccc(OC)c(C)c3)o2)cc1	-18.0	i	-2.8	-27.4
Cc1ccc(S(=O)(=O)Nc2cccc3cccnc23)c([N+](=O)[O-])c1	-80.1*	i	0.3	-90.9*
Cc1cc(C(=O)Cn2c(CO)nc3ccccc32)c(C)n1C	-3.5	i	-0.5	-4.1
CCc1sc(C(=O)Nc2nc(-c3ccccn3)cs2)cc1C	-89.7*	i	-0.4	-67.5*
CN1CC(c2ccccn2)C2(SC(=S)N(Cc3ccccc3)C2=O)C12C(=O)Nc1ccccc12 (stereo not given)	-76.1*	-83.8%*	0.1	-75.9*
O=S(=O)(Nc1cccc2cccnc12)c1ccccc1	-84.4*	i	-2.7	-66.2*
Cc1cc2nc(C(C)(C)C)c(Cc3ccccc3)n2c(C)c1Br	11.9	i	-1.0	10.5
COCCN1C(=O)CSCC1(C)C(=O)Nc1c(C)cccc1C (stereo not given)	2.1	i	.	3.4
C[C@H](CO)N1C[C@H](C)[C@@H](CN(C)S(=O)(=O)c2cn(C)cn2)Oc2c(NS(=O)(=O)c3cccs3)cccc2C1=O	-24.2	i	-2.2	-0.1
CCN(CC)c1ccc(/C=N\N2CCN(Cc3ccc(C)cc3)CC2)cc1	?	i	2.1	-65.5*
COc1ccccc1CNS(=O)(=O)c1c(C)cc(C)cc1C	1.7	i	2.2	4.5
Cc1sc2nc(CSCC(=O)NC3(C#N)CCCCC3)[nH]c(=O)c2c1C	-22.1	i	1.2	-29.3
CCOC(=O)c1nn(C23CC4CC(CC(C4)C2)C3)c2c1C(=O)N(c1ccc(C)cc1)C2=O	0.7	-109.5%*	-0.3	3.1
Cc1ccc(CNC(=O)CCn2cc(-c3ccc(C)cc3)nc2CCN)cc1	-12.1	i	2.4	-9.6
O=S1(=O)N=C(N(CCO)/N=C/c2ccncc2)c2ccccc21	-77.9*	i	1.1	-80.0*
Cc1cc(NS(=O)(=O)c2ccc(NC(=O)c3ccc(Cl)nc3)cc2)nc(C)n1	-8.3	i	-0.6	4.3
NC(=S)NN=Cc1nccc2c(N)cccc12	-88.4*	i	0.9	-92.9*
COc1ccc2[nH]c3c(c2c1)CCNC3(C)CCc1ccc(Cl)nc1 (stereo not given)	.	i	-30.7*	-13.0
NC(c1csc(Nc2cnccn2)n1)C1CCCCC1 (stereo not given)	-70.4*	i	0.7	-26.5
CCC(=O)Nc1nn(C)c2nc3c(C)cccc3cc12	8.7	-113.2%*	-2.7	14.9
CCCCC(=O)NC(c1ccccc1OC)c1ccc2cccnc2c1O (stereo not given)	-91.6*	i	-3.2	-76.2*
SMILES	CtBP-E1A blk	pAkt inh	CCT modulator	Six1-Eya2 blk
CC(C)CCNC(=O)Cc1csc(-c2ccccc2)n1	3.0	i	0.7	31.8
Cc1nccn1CCC(=O)NC1CC(C)(C)Cc2c1cnn2-c1ccccc1 (stereo not given)	0.2	i	0.0	6.5
Nc1[nH]n(-c2ccccc2)c(=O)c1N=Nc1ccc2c(c1)OCCO2	-0.1	i	-4.8	-68.7*
N#Cc1cnn(-c2nc3sc4c(c3c(=O)[nH]2)CCCC4)c1N	-6.4	i	-0.9	0.8
COc1cc(/C=N/Nc2nc3ccccc3s2)cc([N+](=O)[O-])c1O	.	i	-2.0	-81.8*
O=C1NCCCC1C(=O)N/N=C/c1ccccc1[N+](=O)[O-] (stereo not given)	-0.9	i	-0.7	-4.5
Cc1ccc(CN2CCN(/N=C/c3ccc(C(=O)O)cc3)CC2)cc1	-0.7	i	-0.8	7.4
